Source: ChEMBL document CHEMBL4296182, “CO-ADD screening of NIH NCI Diversity Set V”
For part of these data: Measured potencies and affinities stand elsewhere.

Assays:
Staphylococcus aureus = experiment: Antibacterial activity against Staphylococcus aureus MRSA ATCC 43300 (CO-ADD:GP_020); MIC in CAMBH media using NBS plates, by Resazurin F(560/590); type: functional; details: Concentration 20 uM, ASSAY_TEST Inhibition of Bacterial Growth, detection method Resazurin, Fluorescence (ex560/em590), MEDIA CAMHB, plate type 384well, CORNING #3640, time 18 hr
Acinetobacter baumannii = experiment: Antibacterial activity against Acinetobacter baumannii ATCC 19606 (CO-ADD:GN_034); MIC in CAMBH media using NBS plates, by Resazurin F(560/590); type: functional; details: Concentration 20 uM, ASSAY_TEST Inhibition of Bacterial Growth, detection method Resazurin, Fluorescence (ex560/em590), MEDIA CAMHB, plate type 384well, CORNING #3640, time 18 hr
Escherichia coli = experiment: Antibacterial activity against Escherichia coli ATCC 25922 (CO-ADD:GN_001); MIC in CAMBH media using NBS plates, by Resazurin F(560/590); type: functional; details: Concentration 20 uM, ASSAY_TEST Inhibition of Bacterial Growth, detection method Resazurin, Fluorescence (ex560/em590), MEDIA CAMHB, plate type 384well, CORNING #3640, time 18 hr
Klebsiella pneumoniae = details: Concentration 20 uM; ASSAY_TEST Inhibition of Bacterial Growth; detection method Absorption (OD600); MEDIA CAMHB; plate type 384well; NBS; CORNING #3640; time 18 hr
Candida albicans = details: 20 µM
Cryptococcus neoformans = details: Concentration 20 uM; ASSAY_TEST Inhibition of Fungal Growth; detection method Resazurin; Absorption (OD600-OD570); plate type 384well; NBS; CORNING #3640

Structure (SMILES)	Inhibition (Staphylococcus aureus) [%]	Inhibition (Acinetobacter baumannii) [%]	Inhibition (Escherichia coli) [%]	Inhibition (Klebsiella pneumoniae) [%]	Inhibition (Candida albicans) [%]	Inhibition (Cryptococcus neoformans) [%]
O=C(O)CCC(=O)OCCN(Cc1ccc(Oc2ccc([N+](=O)[O-])cc2)cc1)C(=O)C(Cl)Cl	-5.95	0.5	-4.03	4.09	4.52	-1.27
CCCCCCCC1(C)NC(=O)NC1=O (centres undefined)	7.54	3.29	6.05	5.77	0.59	-12.36
CCCCOc1nc2c(c(=O)n(C)c(=O)n2C)n1C	18.84	14.19	18.86	3.58	11	10.8
c1ccc2c(c1)-c1cccc3cncc-2c13	1.08	-2.19	3.18	7.94	12.2	-10.41
Clc1nc(Cl)nc(-c2cn(-c3ccccc3)c3ccccc23)n1	19.15	12.32	3.43	3.41	-0.1	5.66
Clc1ccc(/C=C/c2nc(Cl)c(-c3ccc(Cl)cc3)c(Cl)n2)cc1	8.11	11.58	9.97	19.84	4.64	-12.98
CCN(CC)CCNc1c(C)cc(CO)c(Cl)c1C.O=S(=O)(O)NC1CCCCC1	5.65	-16.4	16.33	7.45	1.43	-0.32
CSc1ccc2c(c1)C(N1CCN(C)CC1)Cc1ccccc1S2.O=C(O)/C=C\C(=O)O (centres undefined)	-0.23	-8.02	11.6	5.53	2.59	-7.96
Nc1nc(Cl)cc(Nc2ccccc2Cl)n1	12.37	13.94	-7.98	12.81	7.79	1.11
O=[N+]([O-])c1cccnc1Oc1cc(Cl)c(Cl)cc1Cl	13.29	1.57	1.62	4.9	1.25	-4.41
Oc1ccc(Cc2ccccc2Cl)c(O)c1	14.48	-16.11	10.23	8.44	-1.58	-12.35
CN(C)Cc1cc(C(F)(F)F)ccc1C(O)(c1ccccc1)c1ccccc1	9.65	13.38	9.52	10.99	-1.43	-9.44
O=C(CC1(O)CCCCC1)OC1CCCC1	-23.97	3.29	-15.82	-7.74	2.66	30.45
O=C(NC(=S)Nc1ccccn1)c1ccccc1	-7.14	-16.09	5.5	8.04	10.1	-15.94
Cc1ccc(Nc2ccc(N)cc2S(=O)(=O)O)cc1	11.37	8.99	-1.31	9.09	3.65	-9.37
CCOc1ccc(S(=O)(=O)c2ccc(C)cc2)c2c1no[n+]2[O-]	12.11	5.81	11.8	9.49	1.5	-13.62
CCOC(=O)c1cnc(SCC)nc1O	11.19	-12.25	0.66	10.25	0.68	-8.17
Nc1nc(S)c2ncn(C3CCCC3)c2n1	16.34	-8.37	6.43	18.77	-3.88	-14.08
CC(C)=CCC/C(C)=C\C(N)=O	-1.13	-1.29	11.31	-1.44	-0.52	-3.28
CN(C)S(=O)(=O)Nc1cccc(Br)c1	1.46	-10.63	3.48	2.53	4.88	43.58
CC(=O)n1cc(C2CC(=O)OC3=C2CC(=O)C(C)(C)C3)c2ccccc21 (centres undefined)	13.95	4.13	1.01	11.94	2.8	-0.61
CC1(C)OC2CC(=O)OCC23C1CC(=O)C1(C)C3CCC2(C)C(c3ccoc3)OC(=O)C3OC321 (centres undefined)	21.22	-6.97	8.41	8.88	0.13	-7.86
COC(=O)Nc1csc2c1NC(=O)CCCC2	9.05	-9.14	10.25	10.74	1.85	-7.13
CC(=O)NCC(=O)O.CN(C)CCC1c2ccc(Cl)cc2CCc2cccnc21 (centres undefined) [CLOSIRAMINE ACETURATE]	15.26	-11.76	19.15	8.33	-2.05	-9.31
CC1=CC2=C(C=O)C(=O)[C@](C)(O)[C@@H](O)C2=CO1	-0.76	11.76	8.5	9.69	4.9	-12.05

Structure (SMILES)	Inhibition (Staphylococcus aureus) [%]	Inhibition (Acinetobacter baumannii) [%]	Inhibition (Escherichia coli) [%]	Inhibition (Klebsiella pneumoniae) [%]	Inhibition (Candida albicans) [%]	Inhibition (Cryptococcus neoformans) [%]
CCC(C)N=C(S)Nc1ccccc1 (centres undefined)	-4.21	6.89	4.84	5.07	5.4	-3.02
CSc1nnc(-c2cccs2)[nH]1	9.02	-12.85	11.01	0.04	1.33	-11.54
CCOC(=O)c1c(C)c(C(=O)OCC)n(C)c1C	8.23	6.43	-8.3	6.99	4.68	10.56
CCOC(=O)c1ccc(NC(=O)Oc2cc(C)c(Cl)cc2C(C)C)cc1	20.21	9.47	4.16	12.01	4.36	-1.17
CC(C)c1cc(C(F)(F)F)nc(NNc2nc(C(C)C)cc(C(F)(F)F)n2)n1	18.88	-11.48	9.37	26.13	9.95	-5.35
COc1cc2c(NCCCCCO)ncnc2c(OC)c1OC	13.68	10.53	6.4	13.53	0.91	-4.07
O=C(COc1cc(Cl)c(Cl)cc1Cl)Nc1ccc([N+](=O)[O-])cc1Cl	25.16	-3.59	13.57	15.89	2.39	1.18
CC1CC(C)(C)C2=NCCN21 (centres undefined)	12.73	-16.85	7.35	11.7	5.23	-11
O=C(O)C1=NN(c2cc(Cl)c(S(=O)(=O)O)cc2Cl)C(=O)C1	10.8	12.97	19.15	14.41	2.3	-14.45
CCOC(=O)C1CC(=O)c2cc(OC)c(OC)cc2C1 (centres undefined)	-2.55	9.78	7.27	13.25	3.32	-12.53
Cc1cc(O)c2c(C)ccc(C)c2n1	0.21	1.08	3.82	5.25	0.13	-9.44
Cc1nc([C@H]2CC[C@H]3[C@@H]4CCC5=CC(=O)CC[C@]5(C)[C@H]4CC[C@]23C)cs1	4.31	15.21	6.81	9.22	2.4	-7.32
NC(CSC1(c2cccc3ccccc23)c2ccccc2-c2ccccc21)C(=O)O (centres undefined)	9.31	-6.6	9.55	13.19	7.56	-2.74
Cn1ncc2c(Nc3ccc(Br)cc3)nc(Nc3ccc(Br)cc3)nc21	3.19	-7.92	12.54	2.31	-0.11	-3.38
Clc1ccc(-c2[nH]nc3c2Cc2ccccc2-3)cc1Cl	-2.87	13.22	-5.11	8.31	5.84	2.71
CCCCC(=O)N1CCCC(C)C1 (centres undefined)	12.48	-11.97	4.56	-3.93	4.76	-4.37
N#Cc1cnn(-c2cccc(Cl)c2)c1-n1cccc1	7.59	-21.29	14.62	3.39	9.39	-16.73
CCOC(=O)Cc1cc(O)c2cc(C)ccc2n1	11.68	-4.86	11.33	2.93	-1.04	-11.29
Oc1ccc(/C=C\c2cnccn2)cc1	3.99	-7.27	16.94	16.23	1.24	-11.21
CSc1nsc(NN)n1	4.83	-22.35	5.94	8.53	8.71	-11.9
c1ccc(-c2ccc3c(c2)NC(C2Nc4cc(-c5ccccc5)ccc4O2)O3)cc1 (centres undefined)	3.85	1.02	2.77	24.34	-1.54	-14.91
O=C(NC(=S)Nc1cccc2c(O)cccc12)c1cccc(Br)c1	25.64	-2.51	14.87	10.97	12.3	-5.01
CCCCCCCCCCCCC(NC(C)=O)(C(=O)OCC)C(=O)OCC	14.33	7.7	5.2	18.57	7.18	-2.7
CN(C(=O)c1ccncc1)c1ccccc1	38.14	13.73	16.42	7.45	4.18	6.4
